Screening results deposited in PubChem BioAssay by National Center for Advancing Translational Sciences (NCATS).
The list is not random: actives were taken first. Their share in the collection is about 2.4%.
ClpP mod: qHTS Assay for Activators of ClpP; ATP-dependent Clp protease proteolytic subunit (Bacillus subtilis (strain 168)), P80244; purified B. subtilis ClpP, FRET peptide cleavage, 20 min; Potency, µM (highest dose often 57.5 µM); hit rate 1.9% among 340,000; active means well fitted falling curve with a large enough effect; inconclusive means small, poorly fitted or top-dose-only effect; inactive means no such curve, though single readings can be large or run the other way; further: the source files actives as falling curves though it sought activators and does not explain the sign; nearly all actives have a fitted effect of over 65% in size
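FRET quenching reversal measured ClpP activation: 10 microg/mL B. subtilis ClpP at pH 8 with the FRET-FV decapeptide, read at 430 nm after 320 nm excitation. The 20-min minus 0-min signal was scaled between DMSO/no-enzyme wells and ADEP (5.8 microM final).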
Rango release inh: qHTS Assay for Inhibitors of RanGTP induced Rango (Ran-regulated importin-beta cargo) - Importin beta complex dissociation. Snurportin-1 (Homo sapiens) + GTP-binding nuclear protein Ran (Homo sapiens) + Importin …. Biochemical FRET Rango-importin beta, RanGTP-induced dissociation. Potency, µM (highest dose often 46.1 µM). hit rate 0.071% among 340,000; further: nearly all actives have a fitted effect of over 45% in size
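Two FRET readings bracket the reaction: one 5 min after compound meets Rango–importin beta, another 45 min after RanGTP-RCC1 (0.6 uM Ran, 0.2 uM RCC1, 2 mM GTP) is added. Only the second defines inhibition.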
Rango complex inh: qHTS Assay for Inhibitors of Rango (Ran-regulated importin-beta cargo) - Importin beta complex formation | Rango CFP/YFP FRET sensor + importin beta, 45 min | Potency, µM (series often up to 92.2 µM) | hit rate 0.031% among 340,000 | AID 540263, 2011; further: nearly all actives have a fitted effect of over 15% in size
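Inhibition scored from the CFP 486 nm/YFP 530 nm FRET ratio 45 min after adding 0.125 microM importin beta to 50 nM Rango biosensor preincubated 5 min with compound (room temperature, PBS with DTT, Tween-20, BSA). No-importin wells as positive control.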
PTAP TSG101 blk: qHTS Assay for Iinhibitors of HIV-1 Budding by Blocking the Interaction of PTAP/TSG101 | Tumor susceptibility gene 101 protein (Homo sapiens), Q99816 | Fluorescence polarization, FITC-PTAP peptide / Tsg101 binding | Potency, µM (titrated, usually from 115 µM), hits mostly inhibitors | 340,000 tested, under 10 active; active means well fitted inhibition curve with a large enough effect in the main read-out, with a control signal flat, not every such curve was filed as active; inconclusive means small, poorly fitted or top-dose-only effect, or effect the other way, or a change in a side signal; inactive means no such curve, though single readings can be large or run the other way
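FP read-out: FITC-PTAP peptide, 50 nM final, binding Tsg101 binding domain, 10 uM final; 20 min, r.t.; 10 mM HEPES pH 7.5, 0.15 M NaCl, 0.01% Tween 20, 3 mM EDTA, 0.1 mM TCEP.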
TDP1 inh: qHTS Assay for Inhibitors of Tyrosyl-DNA Phosphodiesterase (TDP1). hit rate 0.28% among 350,000. recombinant TDP1, AlphaScreen DNA substrate cleavage. Tyrosyl-DNA phosphodiesterase 1 (Homo sapiens), Q9NUW8. Potency, µM (top dose mostly 130 µM), hits mostly inhibitors. AID 485290, 2010; active means well fitted curve in the direction sought with a large enough effect; inconclusive means small, poorly fitted or top-dose-only effect, or another doubt; inactive means no such curve, though single readings can be large; an effect the other way counts as inactive or inconclusive; further: nearly all actives have a fitted effect of over 40% in size
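Steps: enzyme plus compound, 15 min RT; add biotin/phosphotyrosine-FITC oligonucleotide (15 nM final), react 5 min; add donor/acceptor beads (10 ug/ml final), 10 min; read AlphaScreen. Tdp1 at 1 nM final.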
12-LOX inh: Primary qHTS assay for inhibitors of human arachidonate 12S-lipoxygenase (ALOX12): Round 2. Polyunsaturated fatty acid lipoxygenase ALOX12 (Homo sapiens), P18054. purified 12hLO, xylenol orange hydroperoxide absorbance. Potency, µM (titrated, usually from 108 µM), most hits filed as inhibitors. hit rate 1.1% among 580,000. AID 1671190, 2021; active means well fitted curve in the direction sought with a large enough effect; inconclusive means small, poorly fitted or top-dose-only effect, or another doubt; inactive means no such curve, though single readings can be large; an effect the other way counts as inactive or inconclusive
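Hydroperoxide product was detected by ferrous iron/xylenol orange as the 573 to 405 nm absorbance ratio. Arachidonic acid at 40 uM (final) was turned over for 30 min at room temperature by 150 nM human 12hLO, pH 7.0 Hepes buffer, after 15 min compound preincubation.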
Large screens that a line does not name were inactive. Unless noted, the call rests on the fitted dose curve.

COCC1CN(C(=O)N(C)C)CC12CCNCC2 (configuration not stated)	none (no result: ClpP mod, Rango release inh, Rango complex inh, PTAP TSG101 blk, TDP1 inh)
COc1ccc(N2C(=O)/C(=C/c3ccc(N(C)C)o3)C(=O)NC2=S)cc1	PTAP TSG101 blk inconclusive, 12-LOX inh inconclusive (no result: TDP1 inh)
CC(=O)N1C[C@@H]2C[C@H](C1)c1ccc(NC(=O)Nc3cccc(C#N)c3)c(=O)n1C2	none (no result: ClpP mod, Rango release inh, Rango complex inh, PTAP TSG101 blk, TDP1 inh)
Cc1nc(Cl)sc1C(=O)Nc1ccc2ccccc2c1	12-LOX inh inconclusive
Cc1nn(-c2ncnc3nc[nH]c23)c2c1C(c1ccc(C(C)C)cc1)SCC(=O)N2 (configuration not stated)	none (no result: ClpP mod, Rango release inh, Rango complex inh, PTAP TSG101 blk, TDP1 inh)
O=C1NC(=O)C(=Cc2ccccc2OCCOc2ccc([N+](=O)[O-])cc2)C(=O)N1	Rango complex inh inconclusive (no result: ClpP mod, 12-LOX inh)
COc1ccc(Cn2c(N)c(C(=O)NCc3ccco3)c3nc4ccccc4nc32)cc1	ClpP mod 32µM, Rango release inh inconclusive, Rango complex inh inconclusive
CC(=O)[O][Hg][c]1ccccc1	TDP1 inh 32µM (no result: ClpP mod, Rango release inh, Rango complex inh, PTAP TSG101 blk, 12-LOX inh)
O=C/C=C/c1ccccc1	none
O=C1Nc2ccccc2CC12CCN2Cc1ccncc1 (configuration not stated)	none (no result: ClpP mod, Rango release inh, Rango complex inh, PTAP TSG101 blk, TDP1 inh)
O=[S+]1([O-])NC2(CCN(Cc3cccnc3)C2)CNc2ccccc21 (configuration not stated)	none (no result: ClpP mod, Rango release inh, Rango complex inh, PTAP TSG101 blk, TDP1 inh)
COc1cc2c(cc1OCC1CC1)NC(=O)C21CCN(C(=O)c2cccc(O)c2)CC1	none (no result: ClpP mod, Rango release inh, Rango complex inh, PTAP TSG101 blk, TDP1 inh)
COc1ccc(-c2cc([C@H]3CN4CC[C@H]3C[C@@H]4CNC(=O)NC(C)C)n(C)n2)cc1	none (no result: ClpP mod, Rango release inh, Rango complex inh, PTAP TSG101 blk, TDP1 inh)
COc1ccccc1N1C(=O)NC(=O)/C(=C/c2ccc3c4c(cccc24)CC3)C1=O	12-LOX inh 50µM
O=C1NC(=S)NC(=O)C1C/C=C/c1ccccc1	12-LOX inh 4µM
Cc1cccc2c1=NC(=O)/C(=C/c1c(O)[nH]c(=O)[nH]c1=O)C=2	ClpP mod 13µM
O=c1[nH]c(=S)[nH]c(O)c1/C=C1/C=c2ccccc2=N1	none (no result: ClpP mod, TDP1 inh)
COc1ccccc1N1C(=O)NC(=O)/C(=C/c2ccc([N+](=O)[O-])s2)C1=O	12-LOX inh inconclusive
COc1ccc(N2C(=O)NC(=O)/C(=C\c3ccc([N+](=O)[O-])s3)C2=O)cc1	Rango release inh inconclusive, Rango complex inh inconclusive, 12-LOX inh 45µM (no result: ClpP mod)
CNCC/C=C\c1cccnc1	12-LOX inh 25µM (no result: ClpP mod, Rango release inh, Rango complex inh, PTAP TSG101 blk)
CNCC/C=C/c1cccnc1	12-LOX inh inconclusive (no result: ClpP mod, Rango release inh, Rango complex inh, PTAP TSG101 blk)
O=C1NC(=S)N(c2ccccc2)C(=O)/C1=C/c1ccco1	Rango release inh inconclusive, Rango complex inh inconclusive, 12-LOX inh inconclusive (no result: ClpP mod, TDP1 inh)
COc1ccc(N2C(=O)/C(=C/c3cccs3)C(=O)NC2=S)cc1	Rango complex inh inconclusive, 12-LOX inh 28µM (no result: ClpP mod)
Cc1sc2c(c1C)C(c1ccc(F)cc1)=NCC(=O)N2CC(=O)Nc1cc(F)ccc1F	none (no result: ClpP mod, Rango release inh, Rango complex inh, PTAP TSG101 blk, TDP1 inh)
CCOc1cccc(N2C(=O)/C(=C/c3ccco3)C(=O)NC2=S)c1	Rango complex inh inconclusive, 12-LOX inh 11µM (no result: TDP1 inh)
COc1cc(C=C2C(=O)NC(=O)NC2=O)ccc1OCc1ccc([N+](=O)[O-])cc1	12-LOX inh inconclusive (no result: ClpP mod)
O=C1N(Cc2cccnc2)C[C@H]2CN(C3CCOCC3)CCN12	none (no result: ClpP mod, Rango release inh, Rango complex inh, PTAP TSG101 blk, TDP1 inh)
Cc1cc(C)cc(OCCOc2cccc(C=C3C(=O)NC(=O)NC3=O)c2)c1	TDP1 inh 79µM, 12-LOX inh 13µM
O=C(Nc1ccc2ccccc2c1)c1nn(C23CC4CC(CC(C4)C2)C3)cc1Br	ClpP mod 20µM
CCOc1ccc2nc(N=Nc3c(O)[nH]c(=O)[nH]c3=O)sc2c1	Rango complex inh inconclusive, TDP1 inh 40µM
Cc1ccc(OCCOc2cccc(C=C3C(=O)NC(=O)NC3=O)c2)cc1	Rango complex inh inconclusive, 12-LOX inh 32µM (no result: TDP1 inh)
N#Cc1cccc(NC(=O)Nc2ccc3n(c2=O)C[C@H]2C[C@@H]3CN(C3CCOCC3)C2)c1	12-LOX inh 16µM (no result: ClpP mod, Rango release inh, Rango complex inh, PTAP TSG101 blk, TDP1 inh)
Nc1c(C(=O)NCc2ccco2)c2nc3ccccc3nc2n1Cc1ccc(F)cc1	ClpP mod 28µM, Rango release inh inconclusive, Rango complex inh inconclusive
O=C(c1ccc2c(c1)OCO2)N1[C@H]2CC[C@@H]1c1cnc(-c3ccc(F)cc3)nc1C2	none (no result: ClpP mod, Rango release inh, Rango complex inh, PTAP TSG101 blk, TDP1 inh)
C=CCN1C(=O)/C(=C/c2cccs2)C(=O)NC1=S	Rango complex inh inconclusive, 12-LOX inh 45µM
Nc1c(C(=O)NCc2ccco2)c2nc3ccccc3nc2n1Cc1ccccc1	Rango release inh inconclusive, Rango complex inh inconclusive, 12-LOX inh inconclusive
O=C1NC(=O)N(c2ccccc2)C(=O)/C1=C/c1coc2ccc(O)cc2c1=O	12-LOX inh 45µM (no result: TDP1 inh)
O=C1NC(=S)NC(=O)C1Cc1ccccc1	12-LOX inh 28µM (no result: TDP1 inh)
CN1CCC(N(C)CCC2CCOCC2)CC1	none (no result: ClpP mod, Rango release inh, Rango complex inh, PTAP TSG101 blk, TDP1 inh)
